# Rows were chosen to be rich in hits. Some 1.1% of all compounds tested hit in one or more screens of this group.
# TRPV1 ag: activates the human vanilloid receptor TRPV1; Q8NER1; TRPV1-expressing cells, Fluo-8 calcium influx, agonist mode; activation, % at 8.33 µM; 320,000 compounds, 0.19% hits; in the data active = activation above about 80%; inconclusive = between about 30% and that limit; note: 0% is about no effect
# Target sequence (Q8NER1 whole entry, looked up): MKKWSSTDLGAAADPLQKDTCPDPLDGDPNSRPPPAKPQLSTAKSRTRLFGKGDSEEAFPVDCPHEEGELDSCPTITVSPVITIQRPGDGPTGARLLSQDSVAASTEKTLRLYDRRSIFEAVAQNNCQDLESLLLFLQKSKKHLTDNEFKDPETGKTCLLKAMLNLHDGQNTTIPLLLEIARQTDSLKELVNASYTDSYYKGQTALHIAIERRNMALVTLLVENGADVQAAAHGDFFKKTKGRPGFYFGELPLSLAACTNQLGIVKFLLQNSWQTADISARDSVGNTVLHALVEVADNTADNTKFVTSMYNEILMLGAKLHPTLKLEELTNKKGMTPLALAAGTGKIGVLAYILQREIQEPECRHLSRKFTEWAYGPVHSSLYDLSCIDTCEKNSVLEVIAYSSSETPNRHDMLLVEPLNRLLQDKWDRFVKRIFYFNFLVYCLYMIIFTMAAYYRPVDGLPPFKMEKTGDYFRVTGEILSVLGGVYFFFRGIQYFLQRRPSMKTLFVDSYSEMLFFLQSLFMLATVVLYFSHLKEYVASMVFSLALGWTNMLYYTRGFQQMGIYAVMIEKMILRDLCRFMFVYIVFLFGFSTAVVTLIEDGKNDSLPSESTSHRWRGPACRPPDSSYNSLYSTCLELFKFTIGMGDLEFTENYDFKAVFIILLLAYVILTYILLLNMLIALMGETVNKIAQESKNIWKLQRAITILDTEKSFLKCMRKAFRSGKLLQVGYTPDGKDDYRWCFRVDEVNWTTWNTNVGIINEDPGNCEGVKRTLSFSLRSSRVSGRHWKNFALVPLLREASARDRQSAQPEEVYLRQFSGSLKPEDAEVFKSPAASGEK
#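 Fluo-8 calcium influx in TRPV1-expressing cells, kinetic read (ex 480/em 520 nm). Compound added and read 3 min for agonist activity, followed by capsaicin at EC20 final and 2 min further read for enhancement.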
# RXFP1 antag: antagonists of human relaxin receptor RXFP1; Q9HBX9; AID 1259400; HEK293-RXFP1, relaxin-stimulated cAMP HTRF, 30 min; active compounds read low; activity change, negative = inhibition, % at 57.5 µM; 350,000 compounds, 0.59% hits;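 active = activity change of -60% or lower, but not beyond a set lower limit; inconclusive = change between -60% and -40%, or beyond the set limit; inactive = change above -40%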; note: % is set by controls: 0 for no effect and ±100 for the full control effect
# RXFP1 agonist: activates the human relaxin receptor RXFP1; Q9HBX9; HEK293T-RXFP1 cAMP TR-FRET, 30 min; response scale: percent of porcine relaxin response, buffer zero; Potency, µM (series often up to 57.5 µM), for the others: at the highest dose activation, actives largely listed as activators; 370,000 compounds, 0.3% hits; active = well fitted activation curve with a large enough effect; inconclusive = small, poorly fitted or top-dose-only effect; note: potency is the fitted concentration of half-maximal effect; % is set by controls: 0 for no effect and ±100 for the full control effect; nearly all actives have a fitted effect of over 60% in size
#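 Agonist response is measured as cAMP accumulation in an RXFP1-transfected HEK293T line under PDE4 inhibition. Values are scaled between buffer-only and 29 nM porcine relaxin, and EC50s come from standard Hill equation fits.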
# gsp ag: agonists of gsp mutant (McCune-Albright syndrome); gsp mutant cells, cAMP HTRF, 30 min; 340,000 compounds, 0.13% hits; Potency, µM (series often up to 76.9 µM), for inactives: top-dose activation (cAMP increase), actives largely listed as activators; AID 624287; active = well fitted activation curve with a large enough effect; inconclusive = small, poorly fitted or top-dose-only effect, or another doubt; inactive = no such curve, though single readings can be large or run the other way; cell line not stated here;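 note: phosphodiesterase inhibitor Ro 20-1724 added with compounds to block cAMP breakdown; potency is the fitted concentration of half-maximal effect; nearly all actives have a fitted effect of over 60% in size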
#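 Cells stably selected in G418 were plated at 2000/well, grown 16-24 hr, then given compounds in DMSO with the PDE inhibitor […] (300 uM solution added) for 30 min at 37C; cAMP was read by HTRF.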
# TRPV1 PAM: human TRPV1 potentiation; Q8NER1; TRPV1-expressing cells, Fluo-8 calcium influx, capsaicin EC20 potentiation; potentiation, % at 8.33 µM; 320,000 compounds, 0.02% hits; in the data active = potentiation above about 80%; inconclusive = between about 30% and that limit; note: 0% is about no effect
#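 Fluo-8 calcium influx in TRPV1-expressing cells, kinetic read (ex 480/em 520 nm). Compound added and read 3 min for agonist activity, followed by capsaicin at EC20 final and 2 min further read for enhancement.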
# gsp antagonist: antagonizes gsp, the McCune-Albright syndrome mutation; 340,000 compounds, 0.4% hits; Potency, µM (top dose mostly 76.9 µM), for inactives: top-dose activity change, negative = inhibition, actives largely listed as inhibitors; gsp-mutant cells, cAMP HTRF, 30 min; calls by dose curve; cell line not stated here;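 note: intracellular cAMP measured with PDE inhibitor Ro 20-1724 present during compound exposure; potency is the fitted concentration of half-maximal effect; % is set by controls: 0 for no effect and ±100 for the full control effect; nearly all actives have a fitted effect of over 65% in size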
#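 HTRF cAMP read-out (cAMP-d2 plus anti-cAMP antibody-K in lysis buffer, 30 min RT). Before lysis, cells are exposed to compounds with […] for 30 min at 37C in DPBS containing Ca/Mg, BSA and Tween 20.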
# An asterisk follows results filed as active; ? = inconclusive; / = no result given; [ ] = remark or other dose.
SMILES,TRPV1 ag,RXFP1 antag,RXFP1 agonist,gsp ag,TRPV1 PAM,gsp antagonist
CC1CCN(S(=O)(=O)c2ccc(NC(=O)C3CCN(C(=O)c4ccco4)CC3)cc2)CC1,0,-11,2%,-23%,-7,-28%
COc1ccc(OCC(=O)N2CCN(c3nnc(-c4ccc(C)cc4)c4ccccc34)CC2)cc1,27,-14,2%,-3%[15.4 µM],-8,28µM*
CCCNc1ncc2c(=O)[nH][nH]c(=O)c2n1,/,2,/,?,/,7%
CCOc1ccc(-c2nnc(Nc3ccc(OC)c(C(=O)N4CCCCC4)c3)c3ccccc23)cc1,-6,1,0%,-70%,15,35µM*
COc1ccc2c(c1)c(CC(=O)NCc1cc([N+](=O)[O-])ccc1O)c(C)n2C(=O)c1ccc(Cl)cc1,7,-84*,5%,8%,2,35µM*
Cc1ccc(-c2nnc3ccc(SCC(=O)NCc4ccco4)nn23)cc1,-1,16,9%,34%,7,0%
CCOc1ccccc1Cn1c(=O)sc2ccccc21,11,-87*,-1%,-3%[15.4 µM],-1,?
CCOC(=O)c1ccc(N/C=C\C(=O)c2cccc(OC)c2)cc1,4,/,0%,?,-23,7%
COc1ccccc1NCCC(=O)O,1,5,-2%,0%,-6,2%
CN1C(=O)S/C(=C/c2ccccc2OCc2ccc(C(=O)O)cc2)C1=O,2,4,1%,-2%[15.4 µM],-10,32µM*
CCc1nc(Nc2ccc(O)cc2)c2oc3ccccc3c2n1,?,-15,2%,-1%[15.4 µM],-6,-12%
CC(C)C(=O)Nc1cccc(C2CN3CCSC3=N2)c1 (stereo not given),/,10,/,/,/,/
CCCn1c(C)cc(C(=O)COc2ccc(-c3nnco3)cc2)c1C,?,-5,0%,-19%[15.4 µM],-12,/
CC1CCCN(C(=O)c2ccc3c(=O)n(C4CCCC4)c(=S)[nH]c3c2)C1 (stereo not given),-5,-29,1%,?,?,?
CCCCC(O)/C=C(C)/C=C/C=C/C(=O)N1CCCC1=O (stereo not given),/,-10,/,/,/,/
Nc1ccc(Br)c2cccnc12,-1,-65*,2%,-12%[15.4 µM],-2,-16%
CC(C)CCn1c(SCc2cccc(F)c2)nc2ccsc2c1=O,/,-76*,4%,/,/,/
CC1CN(c2ncc(/C=N/NC(=O)c3ccccc3O)s2)CC(C)O1 (stereo not given),1,-73*,-1%,2%[15.4 µM],5,?
COc1ccc(-n2cc(-c3ccccc3)c3c(N4CCCC(C)C4)ncnc32)cc1 (stereo not given),/,10,-1%,/,/,/
Cc1cc(NC(=O)C(C)SCC(=O)Nc2cc(C(F)(F)F)ccc2N2CCOCC2)no1 (stereo not given),1,-72*,0%,2%[15.4 µM],3,3%
Cn1c(=O)c(NC2CCCCC2)c2c3c(cccc31)C(=O)c1ccccc1-2,89*,3,8%,-56%,15,?
COc1ccc(NC(=O)c2nc[nH]c2C(=O)N[C@@H](C)C(=O)OC(C)(C)C)cc1,11,/,0%,13µM*,20,3%
C/C(=N\NC(=O)C1(C)CC1(Br)Br)c1cccc(NC(=O)c2ccc(C)o2)c1 (stereo not given),?,?,-2%,-2%,-17,-27%
CCN(CC)c1ccc(/C=N/n2c(-c3ccccc3Br)n[nH]c2=S)cc1,14,-84*,0%,-11%[15.4 µM],-10,?
COc1ccc(-c2cc3nc(-c4ccccc4)cc(N4CCCC(O)C4)n3n2)cc1 (stereo not given),6,-3,15%,?,7,35µM*
SMILES,TRPV1 ag,RXFP1 antag,RXFP1 agonist,gsp ag,TRPV1 PAM,gsp antagonist
CC1CN(CCCCOc2cccc(Oc3ccccc3)c2)CC(C)O1 (stereo not given),-2,-64*,2%,8%[15.4 µM],-10,4%
COc1ccccc1CC(=O)Nc1nc(-c2ccc(F)c(F)c2)cs1,24,-15,-2%,-6%[15.4 µM],-9,?
COc1ccc2[nH]c3c(=S)nc[nH]c3c2c1,-2,9,16µM*,39%[15.4 µM],-11,16%
O=C(CCn1c(=S)[nH]c2cc3c(cc2c1=O)OCO3)NCc1ccccc1Cl,-2,-70*,?,23%,2,19%
C[C@@H]1CCN(C(=O)[C@H](CCCN=C(N)N)NS(=O)(=O)c2cccc3c2NC[C@H](C)C3)[C@@H](C(=O)O)C1,/,11,/,/,/,/
Cc1ccc(Sc2c(O)c3ccccc3n(C)c2=O)cc1,-2,3,?,13µM*,4,23%
O=[N+]([O-])c1ccc(Cl)c(S(=O)(=O)Nc2ccc(-c3ccc(N4CCOCC4)nn3)cc2)c1,-2,-19,1%,2%,-13,?
Cc1ccc(-c2ccc3nnc(SCC(=O)NCC4CCCO4)n3n2)cc1 (stereo not given),0,11,25µM*,9%,?,0%
Cc1ccc(SCc2c(C(=O)N/N=C/c3ccoc3)nnn2-c2nonc2N)cc1,?,4,0%,-18%,-4,32µM*
N#C/C(=N\Nc1ccc(Cl)cc1)C(=O)c1ccccc1,-3,-16,-1%,-3%[15.4 µM],6,28µM*
CN(C)S(=O)(=O)Oc1cccc(C(=O)Nc2cccc(Cl)c2)c1,4,-4,-3%,-30%,-2,28µM*
CN(C)S(=O)(=O)c1cccc(NC(=S)N/N=C/c2cc(Br)ccc2O)c1,3,-84*,2%,-4%[15.4 µM],2,50µM*
CCCC(O)(c1ccc(Cl)cc1)C(CN1CCOCC1)c1ccc(Cl)cc1 (stereo not given),10,-32,-1%,-2%,-1,-11%
Cc1nc(N2CCCCC2)c2c(C)c(C(=O)Nc3cccc(C(F)(F)F)c3)sc2n1,-15,-3,14%,21%,26,?
O=S(=O)(NC1C2CC3CC(C2)CC1C3)c1ccc(F)cc1 (stereo not given),2,-7,1%,8%[15.4 µM],-5,0%
CCCCN(Cc1nc2ccccc2c(=O)[nH]1)C(=O)CN1C(=O)NC2(CCCCC2)C1=O,4,7,3%,-5%,11,-8%
CCC(=O)Nc1ccc(C(=O)CSc2nnc(-c3ccc(NS(=O)(=O)CC)cc3)o2)cc1OC,2,-8,1%,13%[15.4 µM],-5,1%
